Experimental findings from the supplement of paper PMC12297408 are described below.

Where a name gives a salt, the structure may show the parent alone. The whole screen tested about 1,300 compounds, of which about 40 (3%) showed activity. The entries come from a sample that favours actives as a whole. Values without a mark were called inactive.

This assay has as its system Plasmodium falciparum NF54/iGP1_RE9H ulg8 stage V gametocytes. The experiment in a line: gametocyte viability (luciferase signal relative to DMSO control) (% of DMSO control); higher = less gametocytocidal activity, active = 50 or less. The following applies: exposure time: 72 h. In outline:
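Gametocyte viability is reported relative to the average of DMSO vehicle wells on the same plate. The assay used day-12 stage V NF54/iGP1_RE9Hulg8 gametocytes at ~2.5% gametocytemia and 3% hematocrit, in 0.5% Albumax II medium, added to 96-well plates of compounds spotted in nanolitre volumes for final 10 µM or 1 µM, one well each. After 72 h at 37 °C, 90 µl was mixed with 10 µl D-luciferin (30 mg/ml), and luminescence was recorded with an IVIS Lumina II.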

For `O[C@@H]1CCCC[C@H]1N1CCC(c2ccccc2)CC1` [L(-)-vesamicol hydrochloride], the gametocyte viability is 91.8 (concentration: 1 µM) and 84.9 (concentration: 10 µM).
Consider `CN(C)[C@@H]1C(=O)C(C(N)=O)=C(O)[C@@]2(O)C(=O)C3=C(O)c4c(O)ccc(Cl)c4[C@@](C)(O)[C@H]3C[C@@H]12` [Chlortetracycline hydrochloride], for which the gametocyte viability is, setting by setting: (concentration: 1 µM) 88.2; (concentration: 10 µM) 88.7.
In the case of `C#C[C@]1(O)CC[C@H]2[C@@H]3CCC4=CC(=O)CCC4=C3C=C[C@@]21CC` [Gestrinone], the gametocyte viability (concentration: 1 µM) is 86.6 and the gametocyte viability (concentration: 10 µM) is 74.2.
Regarding `CCCCCC[C@H]1C(=O)O[C@H](C)[C@H](NC(=O)c2cccc(NC=O)c2O)C(=O)O[C@@H](C)[C@@H]1OC(=O)CC(C)C` [Antimycin A], the gametocyte viability was 86.4 (concentration: 1 µM) and 94.3 (concentration: 10 µM).
In the case of `C[C@]12CC[C@H](O)C[C@H]1CC[C@@H]1[C@@H]2C[C@@H](O)[C@]2(C)[C@@H](C3=CC(=O)OC3)CC[C@]12O` [Digoxigenin], the gametocyte viability runs as follows: (concentration: 1 µM) 74.9; (concentration: 10 µM) 72.3.
As to `COc1ccc(CCN2CCC(Nc3nc4ccccc4n3Cc3ccc(F)cc3)CC2)cc1` [Astemizole], the gametocyte viability is, setting by setting: (concentration: 1 µM) 92.7; (concentration: 10 µM) 36.4 (active).
For `CNC(=O)Oc1ccc2c(c1)[C@]1(C)CCN(C)[C@@H]1N2C` [Eserine sulfate, physostigmine sulfate], the gametocyte viability runs as follows: (concentration: 1 µM) 83.4; (concentration: 10 µM) 79.
Consider `CN1CCC2(C)c3cc(O)ccc3N(C)C12` (single isomer, unassigned; (-)) [(-)-Eseroline fumarate salt], for which the gametocyte viability is, setting by setting: (concentration: 1 µM) 74.2; (concentration: 10 µM) 44.8 (active).
With `C[N+]1([O-])[C@@H]2C[C@@H](OC(=O)[C@H](CO)c3ccccc3)C[C@H]1[C@@H]1O[C@@H]12` (stereo not given in full) [Scopolamin-N-oxide hydrobromide], the gametocyte viability by setting is: (concentration: 1 µM) 91.5; (concentration: 10 µM) 94.5.
In the same order, the values of `CC[C@@H](C(N)=O)N1CCCC1=O` [Levetiracetam] are 83.8 and 85.3.
With `CCNCC(O)c1cccc(O)c1` (stereo not given) [Etilefrine hydrochloride], the gametocyte viability (concentration: 1 µM) was 87.9 and the gametocyte viability (concentration: 10 µM) was 90.2.
In the same order, the values of `CN1[C@@H]2CC[C@H]1C[C@@H](OC(=O)[C@H](CO)c1ccccc1)C2` [Hyoscyamine (L)] are 86.7 and 91.7.
On to `CCN[C@@H](C)Cc1cccc(C(F)(F)F)c1` [Dexfenfluramine hydrochloride], for which the gametocyte viability is 95.2 (concentration: 1 µM) and 90.6 (concentration: 10 µM).
Take `C[C@@H]1O[C@@H](O[C@@H]2C=C3CC[C@@H]4[C@H](CC[C@]5(C)[C@@H](c6ccc(=O)oc6)CC[C@]45O)[C@@]3(C)CC2)[C@H](O)[C@H](O)[C@H]1O` [Proscillaridin A]: the gametocyte viability is 81.2 (concentration: 1 µM) and 76.2 (concentration: 10 µM).
The like results for `Fc1ccc(C(OCCN2CCN(CCCc3ccccc3)CC2)c2ccc(F)cc2)cc1` were, in that order, 81.5 and 86.
As to `CC(C)C[C@H]1C(=O)N2CCC[C@H]2[C@]2(O)O[C@](NC(=O)[C@@H]3C=C4c5cccc6[nH]c(Br)c(c56)C[C@H]4N(C)C3)(C(C)C)C(=O)N12` [Bromocryptine mesylate], the gametocyte viability is 84.2 (concentration: 1 µM) and 66.9 (concentration: 10 µM).
As for `CCCN1C[C@H](CSC)C[C@@H]2c3cccc4[nH]cc(c34)C[C@H]21` [Pergolide mesylate], the gametocyte viability (concentration: 1 µM) was 78.2 and the gametocyte viability (concentration: 10 µM) was 82.3.
In the case of `CN1C[C@H](C(=O)N[C@]2(C)O[C@@]3(O)[C@@H]4CCCN4C(=O)[C@H](Cc4ccccc4)N3C2=O)C[C@@H]2c3cccc4[nH]cc(c34)C[C@H]21` [Dihydroergotamine tartrate], the gametocyte viability (concentration: 1 µM) is 66.8 and the gametocyte viability (concentration: 10 µM) is 42.4 (active).
For the molecule `CC[C@@]1([C@@H]2O[C@@H]([C@H]3O[C@@](O)(CO)[C@H](C)C[C@@H]3C)C[C@@H]2C)CC[C@H]([C@]2(C)CC[C@]3(C[C@H](O)[C@@H](C)[C@@H]([C@@H](C)[C@@H](OC)[C@H](C)C(=O)O)O3)O2)O1` [Monensin sodium salt], the gametocyte viability was 28.8 (active) (concentration: 1 µM) and 0.676 (active) (concentration: 10 µM).
On to `C=CC[C@]1(O)CC[C@H]2[C@@H]3CCC4=CC(=O)CCC4=C3C=C[C@@]21C` [Altrenogest], for which the gametocyte viability runs as follows: (concentration: 1 µM) 56.8; (concentration: 10 µM) 33.1 (active).
Turning to `C[C@]12CCC(=O)C=C1C=C[C@@H]1[C@@H]2CC[C@@]2(C)[C@H]1CC[C@@]2(O)CCC(=O)O` [Canrenoic acid potassium salt], the gametocyte viability was 83.5 (concentration: 1 µM) and 82.3 (concentration: 10 µM).
In the same order, the values of `CN1[C@@H]2CC[C@H]1C[C@@H](OC1c3ccccc3CCc3ccccc31)C2` [Deptropine citrate] are 99.2 and 86.5.
On to `CCC1(c2cccc(O)c2)CCCCN(C)C1` (stereo not given) [Meptazinol hydrochloride], for which the gametocyte viability by setting is: (concentration: 1 µM) 83; (concentration: 10 µM) 81.4.
For the molecule `C(#CCN1CCCC1)CN1CCCC1` [Tremorine dihydrochloride], the gametocyte viability (concentration: 1 µM) was 91.5 and the gametocyte viability (concentration: 10 µM) was 94.7.
The like results for `C[C@]12COC(=O)C[C@@H]1CC[C@@H]1[C@@H]2CC[C@@]2(C)[C@H]1CC[C@]2(C)O` [Oxandrolone] were, in that order, 81.4 and 78.9.
